Results on 4 molecules are retold here after PubChem BioAssay.

For assay [1], the system named is Wnt5a (protein binding on small-molecule microarray). Description: small molecules binding Wnt5a protein – biophysical, small-molecule microarray, 635/667 nm fluorescence, primary screen (AID 1142).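 Note: fluorescence read at 667 nm with signal to noise per printed feature.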 Conditions: 635 nm fluorescence, higher = more signal.
Assay [2] can be described thus: ATP-based viability of Huh7 replicon cells – cell-based, CellTiter-Glo luminescence, basal, 48 h, cytotoxicity control for HCV replication inhibitor project, primary screen (AID 1143).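 Note: Huh7 hepatoma cells carrying a hepatitis C replication reporter with no stimulus; test concentration not given here.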 Conditions: higher = more signal, called active from +8 up or from −8 down. In general terms: In antiviral work, replicon cells carry a viral genome segment that copies itself.
Assay [3] is described as follows: Pseudomonas biofilm growth suppression – PAO1 strain, BacTiter-Glo luminescence, LB-PBS, primary screen (AID 1144). To be noted: P. aeruginosa PAO1 biofilm, 12 h, higher = more signal.
A short description of assay [4]: basal CRE-LacZ reporter activity in PC12 – cell-based, unstimulated, primary screen (AID 1145). Conditions: no forskolin, luminescence, 4.5 h, higher = more signal, called active from +8 up or from −8 down.
A short description of assay [5]: forskolin-driven CRE-LacZ activity in PC12 – cell-based, CRE-LacZ reporter, forskolin-stimulated, primary screen (AID 1146).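 Note: PC12 cells with 6xCRE LacZ reporter stimulated by forskolin 10 µM; beta-galactosidase reporter signal reflecting CREB driven transcription.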 Conditions: luminescence, 4.5 h, higher = more signal, called active from +8 up or from −8 down.
Assay [6] has as its target Streptavidin (Streptomyces avidinii) (UniProt P22629). Description: compounds binding control protein streptavidin – biophysical, small-molecule microarray, 635/667 nm fluorescence, artefact control for SMM compound annotation, primary screen (AID 1147).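 Note: signal reflects streptavidin binding to arrayed compounds as a control protein.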 Conditions: higher = more signal.
Assay [7] in a line: probe aInhba binding on compound microarray – biochemical, small-molecule microarray, 635/667 nm fluorescence, primary screen (AID 1148).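 Note: score merges 667nm spot fluorescence with signal-to-noise for antibody binding to printed compounds.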 To be noted: higher = more signal.
For assay [8], the target named is Torsin-1A (Homo sapiens) (UniProt O14656). Description: TOR1A wild-type binding on microarray – cell lysate, small-molecule microarray, lysate, 635/667 nm, primary screen (AID 1149). To be noted: COS7 hTOR1A-WT lysate, 635 nm fluorescence, higher = more signal.
Chain of Torsin-1A (Homo sapiens) (O14656 whole entry, looked up): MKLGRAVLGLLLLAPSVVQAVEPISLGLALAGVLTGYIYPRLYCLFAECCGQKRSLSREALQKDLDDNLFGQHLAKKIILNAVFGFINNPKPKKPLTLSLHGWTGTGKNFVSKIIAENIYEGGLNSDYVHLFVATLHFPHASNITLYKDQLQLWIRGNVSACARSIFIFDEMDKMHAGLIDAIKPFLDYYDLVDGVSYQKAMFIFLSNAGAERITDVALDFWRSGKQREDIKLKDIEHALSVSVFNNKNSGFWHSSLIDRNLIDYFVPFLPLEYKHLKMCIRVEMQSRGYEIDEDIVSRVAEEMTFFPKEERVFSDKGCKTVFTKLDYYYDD
For assay [9] the target is unchanged. Description: torsin A mutant lysate binding on microarrays – cell lysate, small-molecule microarray, COS7 lysate, 635/667 nm fluorescence, primary screen (AID 1150).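 Note: score pools 667 nm emission and signal to noise measuring lysate protein binding.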 To be noted: COS7 hTOR1A mutant lysate, 635 nm fluorescence, higher = more signal.
Assay [10] concerns Sonic hedgehog protein (Shh). Description: Sonic hedgehog microarray binding compounds – biochemical, small-molecule microarray, 635/667 nm fluorescence, primary screen (AID 1151).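 Note: Shh protein binding to compounds spotted on small-molecule microarray slides; score combines spot fluorescence intensity with signal-to-noise across triplicate slides.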 Conditions: 635 nm fluorescence, higher = more signal.
A short description of assay [11]: optical density shifts of acrAB sulA E. coli – strain DRC41, OD650, 48 h, E. coli filamentation inducer project, primary screen (AID 1152).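 Note: E. coli MC1000 strain DRC41 lacking acrAB efflux pump and sulA.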 Conditions: higher = more signal, called active from +8 up or from −8 down.
Assay [12] can be described thus: probe aLefty1 binding on compound microarray – biochemical, small-molecule microarray, 635/667 nm fluorescence, primary screen (AID 1153).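 Note: score merges spot fluorescence with signal-to-noise ratio from the scanned slide images.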 To be noted: higher = more signal.
Assay [13] can be described thus: plasmodial surface anion channel blockers, osmotic lysis – cell-based, P. falciparum Indochina, OD700, 1 h, primary screen (AID 1154). To be noted: P. falciparum Indochina infected RBC osmotic lysis, higher = more signal, called active from +8 up or from −8 down.
A short description of assay [14]: plasmodial surface anion channel blockers, osmotic lysis – cell-based, P. falciparum Indochina, OD700, 2 h, primary screen (AID 1155).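 Note: lysis reports solute entry through the parasite surface anion channel PSAC.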 To be noted: P. falciparum Indochina infected erythrocytes, higher = more signal, called active from +8 up or from −8 down.
Assay [15] can be described thus: changes in parasitized red cell lysis, either direction – P. falciparum Indochina, OD700, 3 h, PSAC antagonist project, primary screen (AID 1156). To be noted: P. falciparum-infected erythrocytes, osmotic lysis, higher = more signal, called active from +8 up or from −8 down.
Assay [16] in a line: plasmodial surface anion channel blockers, osmotic lysis – cell-based, P. falciparum Indochina, OD700, 18 h, primary screen (AID 1157). Conditions: P. falciparum Indochina infected erythrocytes, osmotic lysis OD700, 18 h; higher = more signal, called active from +8 up or from −8 down.
The nature of assay [17]: S6 kinase pathway phospho-S6 level changes – cell-based, A549, cytoblot, luminescence, serum-stimulated, primary screen (AID 1158).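 Note: serum-stimulated A549 lung adenocarcinoma cells; signal is phosphorylated S6 detected by cytoblot immunostaining with HRP secondary.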 Conditions: 5 h, higher = more signal.
Assay [18] concerns the target NADPH oxidase 2 (Homo sapiens) (UniProt P04839). Description: compounds shifting NOX2 Amplex Red fluorescence – cell-based, HEK293-NOX2, PMA-stimulated, NOX inhibitor project, primary screen (AID 1159). Note: test concentration not given here. Conditions: 45 min, higher = more signal, called active from +8 up or from −8 down.
Assay [19] deals with NADPH oxidase 4 (Homo sapiens) (UniProt Q9NPH5). Description: compounds shifting NOX4 Amplex Red fluorescence – cell-based, HEK293-NOX4, tetracycline-induced, NOX inhibitor project, primary screen (AID 1160). To be noted: HEK293-NOX4, Amplex Red H2O2 fluorescence, 45 min; higher = more signal, called active from +8 up or from −8 down.
Chain of NADPH oxidase 4 (Homo sapiens) (Q9NPH5 whole entry, looked up): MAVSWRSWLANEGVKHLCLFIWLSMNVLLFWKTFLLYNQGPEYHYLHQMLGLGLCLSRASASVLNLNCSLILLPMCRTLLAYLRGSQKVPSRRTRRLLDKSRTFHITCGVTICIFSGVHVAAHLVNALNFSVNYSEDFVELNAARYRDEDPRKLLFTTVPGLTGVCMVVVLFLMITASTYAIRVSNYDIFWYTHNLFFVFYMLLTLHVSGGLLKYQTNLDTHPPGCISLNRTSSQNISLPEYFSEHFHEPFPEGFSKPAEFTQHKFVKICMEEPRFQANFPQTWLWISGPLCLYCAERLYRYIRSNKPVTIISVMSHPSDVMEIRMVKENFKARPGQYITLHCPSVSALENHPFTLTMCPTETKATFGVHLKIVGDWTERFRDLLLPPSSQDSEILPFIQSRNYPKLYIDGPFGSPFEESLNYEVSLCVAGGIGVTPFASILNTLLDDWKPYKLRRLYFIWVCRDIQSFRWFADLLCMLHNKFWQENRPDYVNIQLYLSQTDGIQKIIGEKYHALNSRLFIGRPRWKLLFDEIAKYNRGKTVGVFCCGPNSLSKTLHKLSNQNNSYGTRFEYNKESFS
Assay [20] concerns the target NADPH oxidase 5 (Homo sapiens) (UniProt Q96PH1). Description: compounds shifting NOX5 Amplex Red fluorescence – cell-based, HEK293-NOX5, NOX inhibitor project, primary screen (AID 1161). To be noted: HEK293-NOX5, ionomycin, 45 min, higher = more signal.

Activity calls are given as the source filed them. Unless noted, the rule behind the calls is not given here.

Chain of Streptavidin (Streptomyces avidinii) (P22629 whole entry, looked up): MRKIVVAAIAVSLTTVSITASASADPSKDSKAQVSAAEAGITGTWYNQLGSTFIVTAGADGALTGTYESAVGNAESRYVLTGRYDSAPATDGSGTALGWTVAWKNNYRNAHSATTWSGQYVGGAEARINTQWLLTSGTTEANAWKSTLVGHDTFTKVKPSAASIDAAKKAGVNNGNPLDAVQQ
Chain of NADPH oxidase 5 (Homo sapiens) (Q96PH1 whole entry, looked up): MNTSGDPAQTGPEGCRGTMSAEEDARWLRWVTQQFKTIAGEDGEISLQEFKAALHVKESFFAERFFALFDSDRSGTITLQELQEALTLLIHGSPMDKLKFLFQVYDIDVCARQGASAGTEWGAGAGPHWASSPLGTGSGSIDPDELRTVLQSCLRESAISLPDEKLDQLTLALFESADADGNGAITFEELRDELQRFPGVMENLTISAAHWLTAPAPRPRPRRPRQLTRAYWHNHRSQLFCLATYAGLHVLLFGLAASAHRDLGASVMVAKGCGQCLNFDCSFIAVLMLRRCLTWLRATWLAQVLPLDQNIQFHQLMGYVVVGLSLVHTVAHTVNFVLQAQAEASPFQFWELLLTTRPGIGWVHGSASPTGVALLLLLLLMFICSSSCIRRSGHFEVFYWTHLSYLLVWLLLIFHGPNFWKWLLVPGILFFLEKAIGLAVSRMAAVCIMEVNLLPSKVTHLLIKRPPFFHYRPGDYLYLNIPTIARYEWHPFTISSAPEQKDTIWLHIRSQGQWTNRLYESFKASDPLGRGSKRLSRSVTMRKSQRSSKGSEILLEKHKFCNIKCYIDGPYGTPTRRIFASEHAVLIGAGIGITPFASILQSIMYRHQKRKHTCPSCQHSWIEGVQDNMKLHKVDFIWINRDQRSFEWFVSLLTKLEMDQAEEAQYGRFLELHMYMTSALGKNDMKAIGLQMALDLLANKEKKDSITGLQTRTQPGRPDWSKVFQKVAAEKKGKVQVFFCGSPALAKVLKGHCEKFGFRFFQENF
Chain of NADPH oxidase 2 (Homo sapiens) (P04839 whole entry, looked up): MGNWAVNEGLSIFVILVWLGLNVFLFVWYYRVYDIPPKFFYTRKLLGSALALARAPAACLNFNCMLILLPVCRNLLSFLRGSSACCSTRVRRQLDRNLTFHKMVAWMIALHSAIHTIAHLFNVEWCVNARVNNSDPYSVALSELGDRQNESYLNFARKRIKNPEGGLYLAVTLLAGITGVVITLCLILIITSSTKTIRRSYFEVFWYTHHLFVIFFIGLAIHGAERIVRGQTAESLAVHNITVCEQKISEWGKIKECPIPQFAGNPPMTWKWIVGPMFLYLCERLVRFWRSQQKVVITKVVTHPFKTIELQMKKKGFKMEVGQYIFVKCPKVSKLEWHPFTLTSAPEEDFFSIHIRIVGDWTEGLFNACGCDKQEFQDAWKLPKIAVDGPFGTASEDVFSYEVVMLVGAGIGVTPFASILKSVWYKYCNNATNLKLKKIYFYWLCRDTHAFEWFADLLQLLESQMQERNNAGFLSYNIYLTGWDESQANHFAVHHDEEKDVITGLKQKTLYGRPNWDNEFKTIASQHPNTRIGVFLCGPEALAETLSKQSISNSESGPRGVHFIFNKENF

As for `OCCCc1cc[n+](Cc2cc3c(cc2Br)OCO3)cc1`, the composite z-score is -0.265 in assay [1]; -0.838 in [6]; -0.209 in assay [7]; -1.27 in the assay with Torsin-1A (Homo sapiens) [8]; -0.561 with Torsin-1A (Homo sapiens) [9]; -0.508 in assay [10]. The same molecule showed a composite z-score in assay [12] of 0.0191. Also, the z-score in [2] was -0.633 (inactive); in assay [3], 0.0177 (inactive); in assay [4], -0.374 (inactive); in assay [5] it was -0.121 (inactive); in assay [11] it was 0.855 (inactive); in assay [13] it was -0.103 (inactive). Moreover, the z-score in [14] is 0.0608 (inactive); in assay [15], -0.895 (inactive); in assay [16], -0.237 (inactive); in [17], -0.132; in assay [18], -0.0452 (inactive); in assay [19] it was 0.27 (inactive). The z-score in assay [20] was -0.112.

In the case of `COc1ccc([Si](C)(C)[C@@H]2[C@@H](CC(=O)N(CCO)Cc3ccccc3)O[C@]3(C(=O)N(Cc4cccc(I)c4)c4ccccc43)[C@H]2C)cc1`, the composite z-score in assay [1] is 0.546; in assay [6], -0.196; in [7] it was -0.0405; in the assay with Torsin-1A (Homo sapiens) [8], 0.48; in the assay with Torsin-1A (Homo sapiens) [9] it was 0.443; in [10], 1.79. Moreover, the composite z-score in assay [12] is 0.0464. For the same molecule, the z-score in assay [2] is -4.61 (inactive); in assay [3] it was 0.191 (inactive); in assay [4], 1.42 (inactive); in assay [5] it was -1.11 (inactive); in [11] it was -0.307 (inactive); in assay [13], 4.63 (inactive). Also, the z-score in assay [14] is 1.5 (inactive); in assay [15] it was -0.0382 (inactive); in assay [16], 1.14 (inactive); in assay [17], 0.32; in assay [18], -0.953 (inactive); in assay [19], 1.19 (inactive). In assay [20], the z-score was determined as 1.43.

On to `COc1ccc([Si](C)(C)[C@H]2[C@H](CC(=O)N3CCC[C@H]3CO)O[C@@]3(C(=O)N(Cc4cccc(N5CCCCC5=O)c4)c4ccccc43)[C@@H]2C)cc1`, for which the composite z-score in assay [1] was -0.108; in assay [6] it was 0.233; in assay [7], -0.128; with Torsin-1A (Homo sapiens) [8], 0.593; with Torsin-1A (Homo sapiens) [9], 0.812; in assay [10] it was 2.01. Further, the composite z-score in [12] was 0.0799. The z-score in assay [2] is -1.39 (inactive); in assay [3], -0.00805 (inactive); in [4], 2.88 (inactive); in assay [5], -0.314 (inactive); in assay [11], 0.499 (inactive); in [13], 4.11 (inactive). Moreover, the z-score in [14] is 0.57 (inactive); in [15] it was 0.318 (inactive); in [16], 0.525 (inactive); in [17] it was -0.438; in assay [18], 1.45 (inactive); in assay [19], 1.44 (inactive). In assay [20], the z-score worked out at 4.92.

On to `C=C(COC)/C(=C/C[C@@H](OC(C)=O)c1cccc(OCCO)c1)c1cnc2ccccc2c1`, for which the composite z-score in assay [1] is 0.603; in assay [6], 0.897; in [7], -0.0131; with Torsin-1A (Homo sapiens) [8], 0.14; with Torsin-1A (Homo sapiens) [9] it was 0.499; in [10] it was 1.83. The molecule also had a composite z-score in assay [12] of 0.106. In addition, the z-score is -2.14 (inactive) in assay [2]; 0.0432 (inactive) in [3]; 2.53 (inactive) in assay [4]; -0.444 (inactive) in [5]; 0.441 (inactive) in assay [11]; 22.7 (active) in assay [13]. Further, the z-score in [14] was 4.9 (inactive); in assay [15], 0.377 (inactive); in [16], 1.58 (inactive); in assay [17] it was 0.249; in [18], -1.21 (inactive); in assay [19], -0.77 (inactive). The z-score in assay [20] was -2.27.
